Bioassay records (PubChem BioAssay)
Most compounds without a hit are left out; they make up all but 5.3% or so of the library.
IMPase inh = qHTS Assay for Identifying the Cell-Membrane Permeable IMPase Inhibitors. Inositol monophosphatase 1 (Rattus norvegicus), P97697. CHO-M1 cells, IP1 accumulation, HTRF TR-FRET ratio. inhibition (IP1 accumulation), % at 46.1 µM. 120,000 tested, under 10 active; active = well fitted curve in the direction sought with a large enough effect in the signal ratio, not every such curve was filed as active; inconclusive = small, poorly fitted or top-dose-only effect, or a change in a side signal; inactive = no such curve, though single readings can be large or run the other way; the % refers to the signal ratio;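 note: cells stimulated with carbachol in lithium chloride buffer; higher means more IMPase inhibition seen as more IP1 and lower FRET ratio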
Target sequence (P97697 whole entry, looked up): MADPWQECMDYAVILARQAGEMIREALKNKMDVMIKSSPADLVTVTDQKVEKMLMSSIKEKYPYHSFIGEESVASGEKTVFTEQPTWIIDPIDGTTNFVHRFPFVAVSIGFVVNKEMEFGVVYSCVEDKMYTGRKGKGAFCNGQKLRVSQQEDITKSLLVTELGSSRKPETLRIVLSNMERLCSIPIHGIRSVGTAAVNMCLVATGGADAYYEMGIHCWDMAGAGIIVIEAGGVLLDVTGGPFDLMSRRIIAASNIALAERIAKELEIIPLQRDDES
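The IP-One HTRF competitive assay in carbachol-stimulated CHO-M1 cells quantifies cellular IP1. Compounds spanned up to 46 uM final, and activity is expressed as AC50 from concentration-response fits of the ratio and donor data.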
ALOX15B inhib = qHTS Assay for Inhibitors of 15-hLO-2 (15-human lipoxygenase 2); Polyunsaturated fatty acid lipoxygenase ALOX15B (Homo sapiens), O15296; purified 15hLO-2, xylenol orange hydroperoxide absorbance; Potency, µM (top dose mostly 57.1 µM), most hits filed as inhibitors; hit rate 0.56% among 110,000; note: nearly all actives have a fitted effect of over 60% in size
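Read-out: hydroperoxide product oxidises ferrous iron, measured as xylenol orange complex via the 573-to-405 nm absorbance ratio after 30 min. Reaction: 50 nM enzyme, 15 min compound preincubation, 45 uM arachidonic acid, 90 min RT, Hepes pH 7.5 with Triton X-100.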
PNC assembly inh = High Content Assay for Compounds that inhibit the Assembly of the Perinucleolar Compartment; hit rate 3.1% among 140,000; activity change (PNC), negative = inhibition, % at 10 µM; AID 2417, 2010; PC3M PTB-GFP, PNC prevalence imaging, 16 h; stronger effect = lower value;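 active = readout at or below -70, meaning at least 70% loss of cells showing the perinucleolar compartment, a nuclear body marking cancer cells; inconclusive = readout between -30 and a set limit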
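Compounds are pinned in duplicate onto adhered PC3M cells stably expressing GFP-tagged PTB and incubated 16 h at 37 C. Cells are then fixed, nuclei stained with Hoechst, and PNC-positive cells counted.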
12-hLO inh = qHTS Assay for Inhibitors of 12-hLO (12-human lipoxygenase); Polyunsaturated fatty acid lipoxygenase ALOX12 (Homo sapiens), P18054; purified 12-hLO, xylenol orange hydroperoxide absorbance; Potency, µM (series often up to 57.1 µM), most hits filed as inhibitors; hit rate 0.12% among 150,000; note: nearly all actives have a fitted effect of over 55% in size
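Hydroperoxide output read as Fe(III)-xylenol orange absorbance, 573-to-405 nm ratio, after 30 min reaction with 40 uM arachidonic acid. Enzyme: 150 nM purified human 12hLO, 15 min compound preincubation; 25 mM Hepes pH 7.0, room temperature.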
HPGD block = qHTS Assay for Inhibitors of HPGD (15-Hydroxyprostaglandin Dehydrogenase); hit rate 4.3% among 150,000; 15-hydroxyprostaglandin dehydrogenase [NAD(+)] (Homo sapiens), P15428; purified HPGD, NADH fluorescence kinetic, PGE2 substrate; Potency, µM, usual class: inhibitors; active = well fitted inhibition curve with a large enough effect, not every such curve was filed as active; inconclusive = small, poorly fitted or top-dose-only effect, or another doubt; inactive = no such curve, though single readings can be large or run the other way
Target sequence (P15428 whole entry, looked up): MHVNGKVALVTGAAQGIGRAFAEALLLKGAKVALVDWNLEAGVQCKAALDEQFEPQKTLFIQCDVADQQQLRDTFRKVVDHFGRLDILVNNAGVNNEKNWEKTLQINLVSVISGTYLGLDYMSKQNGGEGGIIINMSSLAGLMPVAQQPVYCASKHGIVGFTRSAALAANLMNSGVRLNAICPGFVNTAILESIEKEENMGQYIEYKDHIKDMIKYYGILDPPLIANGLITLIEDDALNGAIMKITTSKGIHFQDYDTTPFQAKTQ
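NADH formation kinetics: reaction with 30 uM PGE2 and 1 mM NAD+ (final), 20 nM enzyme, Tris-HCl pH 8 with Tween 20, after 15 min compound preincubation at room temperature. Fluorescence change, last versus first of five reads.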
IMPase Li cell = qHTS Assay for Identifying the Cell-Membrane Permeable IMPase Inhibitors: Potentiation with Lithium; CHO-M1 cells, IP1 TR-FRET (IP-One), carbachol + lithium; Potency, µM (titrated, usually from 59.4 µM), hits mostly inhibitors; hit rate 0.35% among 210,000; AID 1457, 2008;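 note: IP1 builds up when IMPase is blocked and the TR-FRET signal falls; nearly all actives have a fitted effect of over 50% in size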
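Test compounds were applied to CHO-M1 cells previously cultured for 16–30 h at 2000 per well. A small lithium amount accompanied them; after 30 min at 37C, IP1 was quantified by TR-FRET.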
A number is an active result; - = inactive; ? = inconclusive; . = no result shown; [ ] = remark or other dose. Unless noted, calls come from the whole dose curve; as a rule, active = well fitted curve in the direction sought with a large enough effect; inconclusive = small, poorly fitted or top-dose-only effect, or another doubt; inactive = no such curve, though single readings can be large; an effect the other way counts as inactive or inconclusive.

SMILES	IMPase inh	ALOX15B inhib	PNC assembly inh	12-hLO inh	HPGD block	IMPase Li cell
CC(C)NC(=O)N1CCC2(CC1)CCN(C(=O)c1cc(C(F)(F)F)cc(C(F)(F)F)c1)CC2	.	-	.	-	-	-
Cc1cccc(NC(=O)CN2C(=O)S/C(=C\c3ccc(-c4cccc(C(=O)O)c4C)o3)C2=O)c1	.	.	.	.	.	-
O=C(CSc1nc2ccccc2s1)NCc1ccc2c(c1)OCO2	.	.	-	-	31.6µM	-
COCCn1c(Cc2ccccc2)nnc1SCc1ccc([N+](=O)[O-])cc1	-	.	-	-	-	-
CC(C)(C)c1cc(=O)n(-c2ccccc2)[nH]1	.	.	-	-	-	-
CCCc1cc(=O)[nH]c(SCc2csc(-c3ccccc3)n2)n1	.	.	?	-	-	-
CCCCN1CCc2c([nH]c3c(C)cccc23)C1=O	-	-	-87	-	-	-
Cc1ccc(C(=O)O[C@H](C(=O)O)[C@@H](OC(=O)c2ccc(C)cc2)C(=O)O)cc1 (tested in a mixture with another compound)	.	.	.	.	-	-
COc1ccc2ccc3c(c2c1)N=C[C@]1(O3)N(C)c2ccccc2C1(C)C	-	?	-	?	32µM	-
COc1ccc(-n2c(Cc3cccn3C)nnc2SCC(=O)Nc2ccccc2F)cc1	-	.	-108	-	-	-
O[C@@H](CNC[C@H](O)c1ccccc1)c1ccccc1	-	.	-100.0	-	-	-
COc1ccc(N(C)C2=NS(=O)(=O)c3ccccc32)cc1	-	-	-101.2	-	-	-
O=C(COC(=O)Cc1ccsc1)NCc1ccc(Cl)cc1	-	.	-	-	28.2µM	-
Cc1cc(N2CCCC2)n2nc(C)nc2n1	.	.	-84	-	-	-
COC(=O)c1ccc2nc(C)cc(Nc3ccc(N(C)C)cc3)c2c1	.	.	-118.9	-	-	-
O=C(O)c1c(NC(=O)c2cccc3ccccc23)sc2c1CCC2	-	-	?	-	15.8µM	-
O=C(c1cccc(F)c1)N1CCC2(CC1)CN(c1cccc(-c3ccccc3)c1)C2	.	-	.	-	?	-
O=C(Nc1sc2c(c1C(=O)O)CCC2)c1ccccc1	-	-	-	-	17.8µM	-
CCOCCCNC(=S)Nc1cc(C)cc(C)c1	.	.	-	-	?	-
Fc1ccc(Nc2nc(-c3ccoc3)nc3ccccc23)cc1	.	-	.	.	.	-
Cc1cc(C(=O)Nc2sc3c(c2C#N)CCC3)no1	-	-	-85.4	-	-	-
O=C(CSc1nnc(-c2cccnc2)n1Cc1ccco1)c1ccccc1	-	-	-	-	15.8µM	-
COc1ccc(NC(=O)CN2CCCCC2)c([N+](=O)[O-])c1	-	-	-90	-	-	-
O=C(NC1CCCCC1)C(c1cccnc1)N(C(=O)c1ccc(Cl)nc1)C1CCCCC1 (stereo not drawn)	.	.	.	.	.	-
CC1(C)NC(=O)N(CCOCCOc2ccccc2-c2ccccc2)C1=O	.	.	.	.	.	-
SMILES	IMPase inh	ALOX15B inhib	PNC assembly inh	12-hLO inh	HPGD block	IMPase Li cell
C/C(=N\NC(=O)c1cc(C(C)C)[nH]n1)c1ccco1	-	.	-	-	22µM	-
O=C(NCc1ccc(F)cc1)c1ccc(Br)o1	.	.	.	.	.	-
O=C(Nc1cccc([N+](=O)[O-])c1)c1ccn[nH]1	.	.	.	.	.	-
COC1=NS(=O)(=O)c2ccccc21	.	.	?	-	-	-
Cc1cc(NC(=O)COC(=O)c2cc(S(=O)(=O)N3CCOCC3)ccc2N2CCCCC2)no1	-	-	-	-	-	-
Cc1c(/C(O)=C2/C(=O)C(=O)N(Cc3cccnc3)C2c2cccs2)cnn1-c1ccccc1 (stereo not drawn)	?	-	-	-	20µM	7.1µM
N=C1S/C(=C\c2cn[nH]c2-c2ccc(F)cc2)C(=O)N1c1ccccc1F	-	.	?	-	13µM	-
COC(=O)c1cc(Br)c(=O)n(-c2cc(C)on2)c1	?	-	-	-	-	10µM
CCCNC(=O)C1CNc2ccccc2O1 (stereo not drawn)	-	-	-	-	25.1µM	-
Cc1ccc(C(=O)NCc2ccc(Cl)cc2)o1	-	-	-	-	14.1µM	-
COc1ccc(CCNC(=O)Cc2cccs2)cc1	.	.	-	-	35µM	-
COc1ccc(C(C)=O)cc1COC(=O)C(CO)NS(=O)(=O)c1ccc(Br)cc1 (stereo not drawn)	.	.	.	.	.	-
O=C(CSCC(=O)NC1CCCC1)Nc1ccccc1	.	.	-	-	?	-
CSc1ccc(S(=O)(=O)NCCCOC(C)C)cc1	.	.	.	.	.	-
Cc1cccc(NC(=O)N2CCN(Cc3ccc(Cl)cc3)CC2)c1	.	.	.	.	.	-
CSc1cccc(NS(=O)(=O)c2ccccc2)c1	-	-	-	-	25µM	-
COc1ccccc1/C=C\C=N\n1c(C2CCCCC2)n[nH]c1=S	-	13µM	-	-	14µM	-
O=C(Nc1ccccc1)N1N=C(c2cccs2)CC1c1cccs1 (stereo not drawn)	.	.	-102	-	?	-
O=C1/C(=C/c2cccs2)NC(=S)N1C1CC1	.	.	-	-	16µM	-
CCCC(=O)Nc1ccc(C(=O)NCC2CCCO2)cc1 (stereo not drawn)	-	-	-	-	11.2µM	-
CC12CCC(c3n[nH]c(=S)nc31)C2(C)C (stereo not drawn)	.	.	-113	-	?	-
O=C(c1ccccc1)N1CCN(Cc2ccccc2)CC1	-	.	-100	-	-	-
Nc1nc(-c2ccccc2)cc(N2CCCCC2)n1	-	-	-106	-	-	-
Cc1ccc(F)cc1NC(=O)CSc1ncccn1	.	.	.	.	.	-
O=C1NN(c2ccccc2)C(=O)/C1=C\c1cccc(OC(=O)c2cccs2)c1	-	15.8µM	-	?	2.51µM	-
COc1cc(NC(=S)N2CCN(c3ccccn3)CC2)cc(OC)c1	-	.	-	-	.	.
COc1ccc2c(c1)N(C)/C(=C1/SC(=NCc3ccccc3)N(c3ccccc3)C1=O)S2	-[1.84 µM]	-[11.4 µM]	?	-	-	-
COc1ccc(NC(=O)N2CCN(C(=O)C(Cc3ccc(F)cc3)NC(C)=O)CC2)cc1 (stereo not drawn)	.	.	.	.	.	-
COC(=O)[C@H]1O[C@@H](c2cc(OC)c(C)c(OC)c2OCc2ccccc2)[C@H](C)[C@H]2O[C@@]12C	.	.	.	.	-	-
